Consider five compounds from PubChem BioAssay.

Results filed as inconclusive are left out. Activity calls are given as the source filed them. Cut-off read from the data, not from the text of the source, unless noted: active = percent of DMSO control GFP below about 86%; inactive = the rest, inconclusive results apart.

A short description of assay [1]: yeast TOR pathway RPL19A-GFP modulators, primary screen, cell-based, S. cerevisiae, multiplex flow cytometry (AID 1862).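 Note: lower values mimic rapamycin by blocking the RPL19A rise seen in DMSO cells.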 Particulars: S. cerevisiae RPL19A-GFP strain, flow cytometry fluorescence, 3 h; at 10 µM; stronger effect = lower value.
Assay [2] can be described thus: modulators of MEP2-GFP levels in yeast, primary screen, S. cerevisiae, multiplex flow cytometry (AID 1867;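 active = GFP response, as percent of the DMSO control, above the screen-wide mean plus 3 SD, about 139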;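 note: median GFP channel fluorescence of barcode-gated MEP2-GFP cells measured by flow cytometry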). Particulars: S. cerevisiae MEP2-GFP strain, 3 h, at 10 µM, stronger effect = higher value, 100% means same as DMSO wells.
Assay [3] can be described thus: modulators of CIT2-GFP expression in yeast, primary screen, S. cerevisiae, GFP fusion, multiplex flow cytometry (AID 1870;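 active = percent response above a set limit, the screen-wide mean plus 3 SD, cut at about 130% in these data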;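 note: barcoded CIT2-GFP strain pooled with four other GFP strains with rapamycin as positive control; median GFP fluorescence per well over plate mean of DMSO wells so 100% = DMSO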). Particulars: 3 h, at 10 µM, stronger effect = higher value.
Assay [4] is described as follows: modulators of LAP4-GFP expression in yeast, primary screen, S. cerevisiae, multiplex flow cytometry (AID 1873;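 active = GFP signal, as percent of the solvent control, above the screen mean plus 3 SD, about 149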). The settings on record: 3 h, at 10 µM, stronger effect = higher value.
Assay [5] can be described thus: modulators of AGP1-GFP expression in yeast TOR pathway, primary screen, cell-based, multiplex flow cytometry, S. cerevisiae (AID 1887;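 active = GFP signal above the screen-wide mean plus 3 SD, that is over about 124.5% of the solvent control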;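 note: AGP1-GFP fusion strain of S. cerevisiae within a five-strain barcoded multiplex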). Particulars: 3 h, at 10 µM, stronger effect = higher value.
Assay [6] in a line: inhibitors of CD8+ T cell-vesicle binding, pilot screen, LFA-1/ICAM-1 modulator project, MLPCN validation set, flow cytometry (AID 2523;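 active = response below a set limit, under 55% cells CD8-positive and vesicle-bound, and CD8 cells' 90th-percentile brightness under 279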;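 for vesicle binding response: mean PE anti-B7-1 fluorescence of CD8+ cells relative to row control; 100% = QL9-loaded vesicles with DMSO vehicle in the same plate row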). The settings on record: 2C mouse CD8+ T cells, at 7 µM, stronger effect = lower value; double positive events: measured here: CD8+/vesicle+ event percentage.
In assay [7] the target is Integrin beta-1 (Homo sapiens) + Integrin alpha-4 (Homo sapiens) (UniProt P13612+P05556). Put plainly: inhibition of HUTS-21 binding to VLA-4, pilot screen, VLA-4 allosteric modulator project, U937 cells, HUTS-21 mAb, flow cytometry, validation set (AID 2674;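 active = inhibition above 50%, about 3 SD of the validation set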;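 note: antibody binding induced by the VLA-4 ligand LDV present at three times its Kd; 0% = LDV ligand with antibody and no compound and 100% = antibody without LDV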). Particulars: HUTS-21 LIBS mAb binding, at 6.7 µM, stronger effect = higher value, binding induced by LDV ligand.
Chain of Integrin beta-1 (Homo sapiens) + Integrin alpha-4 (Homo sapiens) (P05556 whole entry, looked up): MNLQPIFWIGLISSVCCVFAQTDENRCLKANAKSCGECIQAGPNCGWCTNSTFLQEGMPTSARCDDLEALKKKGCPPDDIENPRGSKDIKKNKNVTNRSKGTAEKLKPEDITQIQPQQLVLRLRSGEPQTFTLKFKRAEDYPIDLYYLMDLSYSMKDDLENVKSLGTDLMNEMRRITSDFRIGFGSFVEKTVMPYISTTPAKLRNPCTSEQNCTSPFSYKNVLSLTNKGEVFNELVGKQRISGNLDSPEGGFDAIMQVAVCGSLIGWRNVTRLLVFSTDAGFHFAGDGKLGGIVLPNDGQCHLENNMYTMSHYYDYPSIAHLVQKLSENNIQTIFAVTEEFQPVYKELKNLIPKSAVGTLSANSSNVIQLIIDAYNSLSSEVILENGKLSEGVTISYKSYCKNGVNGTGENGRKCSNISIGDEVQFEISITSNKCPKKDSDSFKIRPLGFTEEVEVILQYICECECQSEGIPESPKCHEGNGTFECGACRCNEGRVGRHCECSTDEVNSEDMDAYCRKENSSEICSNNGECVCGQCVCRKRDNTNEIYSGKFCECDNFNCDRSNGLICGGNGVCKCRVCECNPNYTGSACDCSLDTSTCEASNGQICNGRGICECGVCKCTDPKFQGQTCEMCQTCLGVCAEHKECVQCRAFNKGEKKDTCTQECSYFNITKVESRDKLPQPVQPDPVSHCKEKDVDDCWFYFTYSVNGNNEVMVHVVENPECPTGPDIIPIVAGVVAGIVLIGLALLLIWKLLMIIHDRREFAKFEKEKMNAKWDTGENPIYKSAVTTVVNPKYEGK
Chain of Integrin beta-1 (Homo sapiens) + Integrin alpha-4 (Homo sapiens) (P13612 whole entry, looked up): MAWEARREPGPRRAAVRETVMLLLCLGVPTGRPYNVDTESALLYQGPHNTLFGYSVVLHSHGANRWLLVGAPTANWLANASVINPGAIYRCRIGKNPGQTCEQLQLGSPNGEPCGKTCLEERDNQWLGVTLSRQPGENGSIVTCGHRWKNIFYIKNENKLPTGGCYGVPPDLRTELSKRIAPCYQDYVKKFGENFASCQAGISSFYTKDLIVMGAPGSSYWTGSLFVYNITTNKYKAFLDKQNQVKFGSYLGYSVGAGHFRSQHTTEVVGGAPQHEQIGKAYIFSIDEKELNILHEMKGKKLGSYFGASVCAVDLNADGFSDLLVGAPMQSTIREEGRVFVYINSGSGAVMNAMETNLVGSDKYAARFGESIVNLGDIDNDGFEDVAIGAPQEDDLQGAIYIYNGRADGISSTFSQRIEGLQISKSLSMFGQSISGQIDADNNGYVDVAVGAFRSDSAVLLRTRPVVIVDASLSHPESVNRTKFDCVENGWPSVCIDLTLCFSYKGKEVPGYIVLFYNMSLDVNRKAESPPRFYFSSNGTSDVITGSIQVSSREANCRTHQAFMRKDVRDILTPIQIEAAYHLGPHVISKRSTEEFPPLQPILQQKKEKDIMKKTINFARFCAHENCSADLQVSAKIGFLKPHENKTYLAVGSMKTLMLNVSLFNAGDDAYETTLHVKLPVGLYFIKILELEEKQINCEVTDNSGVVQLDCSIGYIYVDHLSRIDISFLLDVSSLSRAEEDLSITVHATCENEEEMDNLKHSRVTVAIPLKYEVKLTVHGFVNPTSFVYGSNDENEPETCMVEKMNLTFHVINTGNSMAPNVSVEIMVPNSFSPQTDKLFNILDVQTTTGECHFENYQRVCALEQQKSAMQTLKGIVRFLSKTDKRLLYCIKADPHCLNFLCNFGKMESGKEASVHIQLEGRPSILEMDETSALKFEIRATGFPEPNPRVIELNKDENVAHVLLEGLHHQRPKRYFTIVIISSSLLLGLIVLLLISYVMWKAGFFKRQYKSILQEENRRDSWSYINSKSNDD
Assay [8] in a line: superoxide lowering in aged yeast cells, pilot screen, validation compound set (AID 2706;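 active = superoxide response below 65% of plate, a cut near 3 SD across the whole screen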;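 note: yeast exposed to compound for one week at 30 degrees C before staining; 100% = mean of all compound wells on the same plate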). The settings on record: S. cerevisiae aging, superoxide DHE fluorescence; at 10 µM; stronger effect = lower value.
For assay [9], the target named is Beta-adrenergic receptor kinase 1 (Homo sapiens) (UniProt P25098). Description: GRK2 binders displacing RNA aptamer, biochemical, validation, human GRK2, bead flow cytometry (AID 488806;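 active = aptamer binding inhibition above 30%, about 3 SD of noise from non-fluorescent compounds; inactive = inhibition at or below 30%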). The settings on record: bead-bound GRK2, FAM-aptamer displacement, at 10 µM, stronger effect = higher value.
Chain of Beta-adrenergic receptor kinase 1 (Homo sapiens) (P25098 whole entry, looked up): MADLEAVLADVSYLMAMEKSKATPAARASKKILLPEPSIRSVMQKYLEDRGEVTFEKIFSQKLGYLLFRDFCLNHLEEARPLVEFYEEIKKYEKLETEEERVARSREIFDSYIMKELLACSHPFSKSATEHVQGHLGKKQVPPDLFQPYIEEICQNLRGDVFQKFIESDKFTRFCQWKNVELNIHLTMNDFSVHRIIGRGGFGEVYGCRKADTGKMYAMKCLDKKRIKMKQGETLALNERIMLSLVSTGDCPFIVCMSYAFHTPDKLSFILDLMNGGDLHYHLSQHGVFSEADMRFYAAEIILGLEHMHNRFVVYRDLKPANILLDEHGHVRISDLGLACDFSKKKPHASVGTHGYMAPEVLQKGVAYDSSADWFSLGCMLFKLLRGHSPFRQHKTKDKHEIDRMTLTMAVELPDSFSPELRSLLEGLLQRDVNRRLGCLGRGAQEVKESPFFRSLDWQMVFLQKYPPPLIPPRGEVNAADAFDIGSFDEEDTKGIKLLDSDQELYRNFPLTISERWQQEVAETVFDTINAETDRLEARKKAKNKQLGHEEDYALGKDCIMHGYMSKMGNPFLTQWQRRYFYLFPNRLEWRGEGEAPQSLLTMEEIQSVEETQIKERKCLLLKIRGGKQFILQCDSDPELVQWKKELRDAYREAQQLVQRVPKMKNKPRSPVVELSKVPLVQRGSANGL
In assay [10] the target is Beta-2 adrenergic receptor (Homo sapiens) (UniProt P07550). Description: beta2AR agonists driving receptor internalization, pilot screen, cell-based, FAP fluorogen, flow cytometry, validation set (AID 504459;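 active = percent response above 42, roughly 3 SD of non-fluorescent test compounds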;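 note: agonist-driven loss of surface beta2AR via internalization measured by FAP dye flow cytometry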). The settings on record: Am2.2-beta2AR cells, FAP surface receptor flow cytometry; at 10 µM; stronger effect = higher value.
Chain of Beta-2 adrenergic receptor (Homo sapiens) (P07550 whole entry, looked up): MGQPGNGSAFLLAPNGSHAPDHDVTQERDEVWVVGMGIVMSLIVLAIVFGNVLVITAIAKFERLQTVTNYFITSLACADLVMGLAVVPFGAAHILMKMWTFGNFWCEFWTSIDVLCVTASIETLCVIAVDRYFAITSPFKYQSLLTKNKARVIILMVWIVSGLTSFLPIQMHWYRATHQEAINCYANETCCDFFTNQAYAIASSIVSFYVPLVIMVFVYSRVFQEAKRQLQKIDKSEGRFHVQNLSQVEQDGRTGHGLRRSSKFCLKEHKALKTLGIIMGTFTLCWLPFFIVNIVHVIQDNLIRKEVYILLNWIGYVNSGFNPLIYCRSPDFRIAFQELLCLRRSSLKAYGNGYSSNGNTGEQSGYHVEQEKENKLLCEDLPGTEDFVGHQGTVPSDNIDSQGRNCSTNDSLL
In assay [11] the target is AP-2 complex subunit beta (Homo sapiens) (UniProt P63010). Description: inhibitors of arrestin peptide binding to AP2, pilot screen, biochemical, validation set, GST-AP2 beads, flow cytometry (AID 504541;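 active = inhibition above 54%, about 3 SD of non-fluorescent compounds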;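 note: AP2 carries R879A mutation and is captured from E. coli lysate; bead-bound FITC arrestin peptide fluorescence measuring arrestin peptide binding to AP2; 0% = DMSO wells and 100% = excess unlabeled arrestin peptide control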). Particulars: FITC arrestin peptide, at 10 µM, stronger effect = higher value, AP2 beta2 appendage fragment, R879A mutant.
Chain of AP-2 complex subunit beta (Homo sapiens) (P63010 whole entry, looked up, the tested form may be a part, one chain of several): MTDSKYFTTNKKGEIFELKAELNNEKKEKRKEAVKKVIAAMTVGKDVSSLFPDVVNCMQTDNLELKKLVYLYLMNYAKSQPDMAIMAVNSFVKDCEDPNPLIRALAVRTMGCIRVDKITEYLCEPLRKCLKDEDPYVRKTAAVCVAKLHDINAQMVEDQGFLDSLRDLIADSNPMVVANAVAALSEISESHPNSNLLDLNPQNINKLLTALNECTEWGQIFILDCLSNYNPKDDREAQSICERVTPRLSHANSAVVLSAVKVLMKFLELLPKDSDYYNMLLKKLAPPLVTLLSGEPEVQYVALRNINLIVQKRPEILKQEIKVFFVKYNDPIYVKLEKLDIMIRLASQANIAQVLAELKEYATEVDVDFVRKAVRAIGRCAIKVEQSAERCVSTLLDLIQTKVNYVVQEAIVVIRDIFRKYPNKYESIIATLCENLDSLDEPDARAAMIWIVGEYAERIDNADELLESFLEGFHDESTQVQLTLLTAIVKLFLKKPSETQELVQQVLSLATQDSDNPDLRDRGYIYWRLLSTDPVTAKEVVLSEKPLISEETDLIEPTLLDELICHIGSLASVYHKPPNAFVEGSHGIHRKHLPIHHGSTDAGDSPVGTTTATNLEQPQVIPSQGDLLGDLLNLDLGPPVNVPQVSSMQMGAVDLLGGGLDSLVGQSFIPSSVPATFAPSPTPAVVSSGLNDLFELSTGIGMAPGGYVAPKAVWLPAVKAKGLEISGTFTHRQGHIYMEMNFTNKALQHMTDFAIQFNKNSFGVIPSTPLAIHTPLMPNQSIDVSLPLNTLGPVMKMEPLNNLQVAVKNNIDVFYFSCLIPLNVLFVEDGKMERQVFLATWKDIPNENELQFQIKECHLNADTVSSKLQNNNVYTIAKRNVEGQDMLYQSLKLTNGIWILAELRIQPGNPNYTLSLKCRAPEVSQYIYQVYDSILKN
A short description of assay [12]: yeast V-ATPase proton transport modulators, S. cerevisiae, pHLuorin, HTS validation (AID 504600; in the data active = response above about 15%;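 note: plate controls were DMSO for no effect and reference compound for full effect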). Particulars: S. cerevisiae pHLuorin cytosolic pH, at 10 µM, stronger effect = higher value.
Assay [13] deals with anti-desmoglein-3 scFv antibody binding to human DSG3. Put plainly: inhibitors of anti-DSG3 scFv binding to DSG3, pilot screen, biochemical, validation compound set, bead-based, flow cytometry (AID 588368;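 active = binding below the plate cutoff, the plate median minus 3 SD, with a reading above zero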;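 note: signal is the median channel fluorescence of bead-bound GFP antibody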). The settings on record: Protein G beads, DSG3-Fc, scFv-GFP binding, at 10 µM, stronger effect = lower value.
A short description of assay [14]: inhibitors of fungal efflux pumps CDR1, CDR2, MDR1, pilot screen, validation compound set, multiplex, phenotypic (AID 588506;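 active = efflux inhibition above 0.42, the validation set average plus 4 SD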;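 note: Nile Red retained in cells so higher fluorescence means more efflux inhibition; 0 = negative control wells and 1 = enniatin B 25 µM full block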). The settings on record: S. cerevisiae pump-expressing triplex, Nile Red efflux flow cytometry; at 10 µM; stronger effect = higher value; the pumps come from Candida albicans.
Assay [15] deals with ATP-binding cassette sub-family B member 6 (Homo sapiens) (UniProt Q9NP58). Put plainly: ABCB6 transporter inhibitors, pilot screen, K562-ABCB6 cells, flow cytometry, validation set (AID 588550;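 active = inhibition above the screen-wide mean plus 3 SD, about 51%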;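 note: 0% = DMSO wells and 100% = benzethonium chloride 70 µM positive control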). The settings on record: K562-ABCB6 porphyrin accumulation, 1 h, at 10 µM, stronger effect = higher value.
Chain of ATP-binding cassette sub-family B member 6 (Homo sapiens) (Q9NP58 whole entry, looked up): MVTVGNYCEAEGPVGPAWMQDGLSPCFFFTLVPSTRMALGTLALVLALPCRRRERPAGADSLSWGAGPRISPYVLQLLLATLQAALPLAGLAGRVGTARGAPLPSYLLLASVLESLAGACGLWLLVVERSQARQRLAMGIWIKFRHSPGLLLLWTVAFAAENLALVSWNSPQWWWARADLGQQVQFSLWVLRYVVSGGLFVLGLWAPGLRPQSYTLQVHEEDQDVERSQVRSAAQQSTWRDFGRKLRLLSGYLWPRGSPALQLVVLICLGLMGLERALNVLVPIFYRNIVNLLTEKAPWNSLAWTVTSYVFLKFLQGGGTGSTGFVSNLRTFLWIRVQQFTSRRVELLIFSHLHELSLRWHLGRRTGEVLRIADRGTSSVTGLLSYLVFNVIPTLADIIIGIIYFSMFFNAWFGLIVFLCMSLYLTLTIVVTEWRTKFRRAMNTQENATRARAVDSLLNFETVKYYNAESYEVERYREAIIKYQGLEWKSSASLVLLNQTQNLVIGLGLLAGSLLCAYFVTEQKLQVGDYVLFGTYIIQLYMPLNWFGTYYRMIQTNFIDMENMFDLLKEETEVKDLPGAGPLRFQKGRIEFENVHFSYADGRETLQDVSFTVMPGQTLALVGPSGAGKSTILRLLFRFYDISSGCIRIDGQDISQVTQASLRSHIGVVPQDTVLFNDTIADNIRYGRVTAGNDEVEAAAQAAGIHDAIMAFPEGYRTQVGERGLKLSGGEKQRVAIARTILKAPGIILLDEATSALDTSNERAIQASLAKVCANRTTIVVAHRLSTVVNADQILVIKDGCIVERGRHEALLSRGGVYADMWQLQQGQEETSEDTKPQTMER
A short description of assay [16]: promoters of myeloid differentiation in arrested cells, primary screen, cell-based, GFP/MAC1 double positive, flow cytometry, validation set (AID 588685;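 active = differentiation response of at least 50%, scaled between solvent and reference control, from cells with both markers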;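 note: compound exposure lasts four days before antibody staining and flow analysis; 0% = DMSO wells and 100% = 5 µM fulvestrant positive control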). The settings on record: ER-HoxA9 marrow cells, stronger effect = higher value, normalized: vehicle 0, fulvestrant 100.

In the case of `COc1cc2c(cc1OC)CN(C(=O)c1ccc(S(=O)(=O)N(C)c3ccccc3)cc1)CC2`, the percent of DMSO control GFP in [1] is 95.9% (inactive). The values for the GFP response vs DMSO in [2] and in assay [4] were 101% (inactive) and 115% (inactive), respectively. The percent response of DMSO control in assay [3] is 99.6% (inactive). In assay [5], the GFP response, % of DMSO was 111% (inactive). In addition, in assay [6], the double positive events turned out to be 73.5%. For the same compound, the vesicle binding response in assay [6] is 605% (inactive). For the same compound, the inhibition in assay [7] is 5.69% (inactive); in assay [11], -6.13% (inactive); in [15], 5% (inactive). For the same compound, the superoxide response (% of plate) in assay [8] was 57.5% (active). Moreover, the aptamer binding inhibition in [9] is 1% (inactive). Also, the response is -14.1% (inactive) in assay [10] and 1.25% (inactive) in assay [12]. The binding (% of control) in assay [13] was 96.2% (inactive). Besides, the efflux inhibition (fraction of control) in assay [14] is 0 (inactive). Besides, the differentiation response in assay [16] is 1.91% (inactive).

Turning to `CC(=O)Nc1nnc(S(N)(=O)=O)s1`, the percent of DMSO control GFP in assay [1] is 102% (inactive). Also, the GFP response vs DMSO is 95.1% (inactive) in assay [2] and 88.1% (inactive) in assay [4]. Moreover, the percent response of DMSO control in assay [3] is 116% (inactive). In assay [5], the GFP response, % of DMSO is 102% (inactive). The double positive events in assay [6] is 62.4%. Besides, in [6], the vesicle binding response is 1080% (inactive). In addition, the results for the inhibition in assay [7], in assay [11] and in [15] were 17.2% (inactive), -5.06% (inactive) and 16% (inactive), respectively. In assay [8], the superoxide response (% of plate) is 111% (inactive). Further, the aptamer binding inhibition in [9] was 5% (inactive). The response in [10] is -4.02% (inactive); in [12] it was 0.12% (inactive). Moreover, the binding (% of control) in assay [13] was 102% (inactive). For the same compound, the efflux inhibition (fraction of control) in assay [14] is 0.05 (inactive). Besides, the differentiation response in assay [16] is 6.11% (inactive).

On to `O=c1nc2n(c3c1oc1ccccc13)Cc1ccccc1-2`, for which the percent of DMSO control GFP in assay [1] was 100% (inactive). In addition, the GFP response vs DMSO in [2] and in assay [4] was 105% (inactive) each time. The percent response of DMSO control in assay [3] is 104% (inactive). Also, the GFP response, % of DMSO in assay [5] was 108% (inactive). The compound further came in with a double positive events in assay [6] of 56.6%. For the same compound, the vesicle binding response in assay [6] is 142% (inactive). For the same compound, the inhibition is -3.77% (inactive) in assay [7], -6.48% (inactive) in [11] and -3% (inactive) in assay [15]. For the same compound, in assay [8], the superoxide response (% of plate) was 93.6% (inactive). Moreover, the aptamer binding inhibition in [9] was -1% (inactive). Besides, the response is -25.7% (inactive) in assay [10] and -0.9% (inactive) in [12]. For the same compound, the binding (% of control) in assay [13] is 99.6% (inactive). Besides, the efflux inhibition (fraction of control) in assay [14] is -0.3 (inactive). The differentiation response in [16] was -6.03% (inactive).

Consider `O[C@H]1COC2C1OC[C@@H]2O` (stereo not given in full), for which, in [1], the percent of DMSO control GFP is 99% (inactive). Further, the GFP response vs DMSO in assay [2] is 107% (inactive); in assay [4], 115% (inactive). Also, in assay [3], the percent response of DMSO control is 102% (inactive). Further, in assay [5], the GFP response, % of DMSO is 118% (inactive). In [6], this compound gave a double positive events of 58.3%. The vesicle binding response in assay [6] is 204% (inactive). The inhibition in assay [7] is 1.44% (inactive); in assay [11], 3.72% (inactive); in assay [15], 2% (inactive). Besides, the superoxide response (% of plate) in assay [8] was 87.6% (inactive). The aptamer binding inhibition in assay [9] was 0% (inactive). The response is -28.6% (inactive) in [10] and 1.96% (inactive) in assay [12]. Besides, the binding (% of control) in [13] is 104% (inactive). Besides, the efflux inhibition (fraction of control) in [14] was 0 (inactive). Further, the differentiation response in [16] was -4.99% (inactive).

Take `Clc1ccc2c(c1)CCc1cccnc1C2=C1CCNCC1`: the percent of DMSO control GFP in [1] is 101% (inactive). Besides, the GFP response vs DMSO was 109% (inactive) in assay [2] and 93.3% (inactive) in assay [4]. The percent response of DMSO control in assay [3] was 104% (inactive). In addition, the GFP response, % of DMSO in [5] was 97% (inactive). The compound further returned a double positive events in assay [6] of 63.9%. For the same compound, the vesicle binding response in assay [6] is 1240% (inactive). The inhibition in assay [7] is 3.7% (inactive); in assay [11], 13.9% (inactive); in assay [15], -15% (inactive). Further, the superoxide response (% of plate) in assay [8] is 98.7% (inactive). In addition, in assay [9], the aptamer binding inhibition was 3% (inactive). In addition, the figures for the response in assay [10] and in assay [12] were 16.1% (inactive) and 1.57% (inactive), respectively. The binding (% of control) in assay [13] is 103% (inactive). Also, the efflux inhibition (fraction of control) in [14] is -0.17 (inactive). In addition, in assay [16], the differentiation response is -4.64% (inactive).
